Screening data: PubChem BioAssay, The Scripps Research Institute Molecular Screening Center
CHO-K1 Ca ag: counter-screen for M1 agonists: effect in parental CHO-K1 cells | activation, % at 3 µM | actives 0.48% (n = 360,000) | Fluo-8 calcium fluorescence; scaled to maximal ATP response, vehicle zero | AID 602248, 2012; in the data active means activation above about 15%;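 further: untransfected CHO-K1 host cells lacking M1 receptor as counterscreen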
M1 ag: human M1 muscarinic receptor agonists, primary screen, Fluo-8 calcium fluorescence, CHO-K1 cells, HTS; Muscarinic acetylcholine receptor M1 (Homo sapiens), P11229; CHO-K1 hM1, agonist mode; 0% DMSO, 100% acetylcholine EC100; activation, % at 3 µM; actives 0.33% (n = 360,000); AID 588814, 2011;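 active means activation above the run's mean compound activation plus 3 SD, cut at about 16% in these data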;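 further: peak over basal fluorescence ratio within a 140 s kinetic read after compound addition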
Target sequence (P11229 whole entry, looked up): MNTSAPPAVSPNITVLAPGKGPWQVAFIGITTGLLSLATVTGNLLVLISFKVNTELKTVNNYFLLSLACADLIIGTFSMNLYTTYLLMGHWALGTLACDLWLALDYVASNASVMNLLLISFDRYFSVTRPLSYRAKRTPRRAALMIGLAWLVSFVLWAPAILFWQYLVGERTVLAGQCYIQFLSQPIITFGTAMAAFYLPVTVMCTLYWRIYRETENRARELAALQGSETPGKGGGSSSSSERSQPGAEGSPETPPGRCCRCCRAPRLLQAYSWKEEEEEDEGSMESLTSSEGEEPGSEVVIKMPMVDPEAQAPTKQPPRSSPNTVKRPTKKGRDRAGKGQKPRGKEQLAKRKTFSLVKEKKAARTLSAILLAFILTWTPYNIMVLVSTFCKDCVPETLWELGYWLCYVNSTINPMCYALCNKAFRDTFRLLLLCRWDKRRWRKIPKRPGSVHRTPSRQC
M1 PAM parental: nonselective calcium activators in parental CHO-K1 cells, primary screen, counter-screen for M1 PAM project, cell-based, Fluo-8 calcium fluorescence, full deck, 1536-well. ATP EC20; 0% at ATP EC20, 100% at ATP max. activation, % at 3 µM. actives 0.02% (n = 360,000). AID 602247, 2012;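 active means activation above the run cutoff, the mean activation of all test compounds plus 3 SD, cut at about 40% in these data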;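 further: peak over basal fluorescence ratio in a 140 s read after ATP addition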
CHRM1 PAM: human M1 muscarinic receptor positive allosteric modulators, primary screen, CHO-K1 cells, Fluo-8 calcium fluorescence, 1536-well; Muscarinic acetylcholine receptor M1 (Homo sapiens), P11229; CHO-K1 hM1, ACh EC20; 0% = ACh EC20, 100% = maximal ACh; activation, % at 3 µM; actives 0.088% (n = 360,000); in the data active means activation above about 19%, passing the limit was not always enough
CHRM1 antagonist: human M1 muscarinic receptor antagonists, primary screen, CHO-K1 cells, Fluo-8 calcium fluorescence, 1536-well; Muscarinic acetylcholine receptor M1 (Homo sapiens), P11229; CHO-K1 hM1, ACh EC80 antagonist; inhibition, % at 3 µM; actives 1.3% (n = 360,000); AID 588852, 2011;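 active means percent inhibition above its own plate's cutoff, namely the mean of that plate's compound wells plus 3 SD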;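 further: peak over basal fluorescence ratio during 140 s after agonist addition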
CHO-K1 Ca antag: nonselective inhibitor or artifact in parental CHO-K1 cells. inhibition, % at 3 µM. ATP-induced calcium, Fluo-8 fluorescence. actives 0.6% (n = 360,000). AID 602250;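 active means inhibition above a per-plate cutoff, the plate's mean sample inhibition plus 3 SD, cut at about 24% in these data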
A number is an active result; i = inactive; nt = no result given. Compounds with a hit are over-represented: about 2.3% of the library has one in this group of screens.

SMILES	CHO-K1 Ca ag	M1 ag	M1 PAM parental	CHRM1 PAM	CHRM1 antagonist	CHO-K1 Ca antag
Cc1ccc(S(=O)(=O)N/N=C/c2ccc(OC3CSC3)cc2)cc1	17	29	i	i	37	i
CCOc1ccc(NS(=O)(=O)c2ccc(C(=O)N3CCCC(C)C3)cc2)cc1 (configuration not stated)	31	39	i	i	28	i
Cc1cccc(NNC(=S)Nc2ccccc2)c1	i	i	i	i	i	24.6
CC(=O)Nc1sc2c(c1C(c1ccccn1)N1CCN(C)CC1)CCCC2 (configuration not stated)	i	i	i	i	48	i
CC1=C(C(=O)OCCBr)C(c2cccc3ccccc23)NC(=O)N1 (configuration not stated)	i	i	i	i	i	i
Cc1ccc(OC(=O)CCS(=O)(=O)c2ccc(C)cc2)cc1	i	i	i	25	i	i
COc1ccc(S(=O)(=O)Nc2ccc(-n3cnnn3)cc2)cc1[N+](=O)[O-]	i	i	i	i	i	i
CC(=O)c1c(N2CCN(C)CC2)nc(=S)n(Cc2ccccc2)c1C	i	i	i	i	i	i
CC(C)CC(=O)N1CCC(N(CCc2ccccc2)Cc2ccccc2)CC1	i	i	i	i	56.9	i
Cc1c(Cc2ccc3c(c2)OCO3)sc(NC(=O)c2cccc3ccccc23)c1C(N)=O	i	i	i	i	101	i
O=C1C2C3C=CC(C2C(=O)N1CCO)C1C(=O)N(CCO)C(=O)C31 (configuration not stated)	i	i	i	i	i	i
Clc1ccc(OCCCN2CCCCC2)c(Br)c1	i	i	i	i	i	i
O=C(Nc1ccc(Cl)c(Cl)c1)Oc1ccc(NC(=O)c2ccco2)cc1	i	i	i	i	i	34.0
Cc1cc(C)c2c(CN3CCN(Cc4ccc5c(c4)OCO5)CC3)cc(=O)oc2c1C	i	i	i	i	i	i
CCc1nc(Cl)c(C#N)c2c1CCCC2	i	i	i	i	i	i
CCOC(=O)C1(CC2CCCCO2)CCN(Cc2cc3ccccc3[nH]2)CC1 (configuration not stated)	57.1	62.2	i	i	28.6	i
Cc1nccn1CC(O)Cn1c2ccccc2c2ccccc21 (configuration not stated)	i	i	i	i	36	i
Cc1cc(OCCCn2ccnc2)cc(C(C)C)c1	i	i	i	i	i	i
Cc1ncc(CN2CCCCC2C(=O)Nc2ccc(Oc3ccccc3)nc2)cn1 (configuration not stated)	i	i	i	i	i	i
Cc1ccc(C2=NS(=O)(=O)N(C)C(C(=O)NCc3ccccc3)=C2)cc1	i	i	i	i	i	i
COc1ccc(N2CCN(c3oc(-c4ccc(OC)c(OC)c4)nc3C#N)CC2)cc1	i	i	i	i	i	i
O=Nc1c(O)n(Cc2ccc(Cl)c(Cl)c2)c2ccccc12	i	19.4	i	24.5	i	i
COc1cc(/C=C2\SC(=S)N(NS(=O)(=O)c3ccccc3)C2=O)ccc1O	16	i	i	i	i	i
CC(C)(C)OC(=O)NCc1ccc(CNC(=O)c2[nH]cnc2C(=O)NCC(=O)OCc2ccccc2)cc1	i	i	i	i	44	i
CCN(CC)CCOC(=O)c1ccc(NC(=O)c2ccc(Cl)c(S(=O)(=O)N3CCCCCC3)c2)cc1	i	i	i	i	97.8	i
SMILES	CHO-K1 Ca ag	M1 ag	M1 PAM parental	CHRM1 PAM	CHRM1 antagonist	CHO-K1 Ca antag
CCOC(=O)N1CCN(C(=O)c2ccc(NS(=O)(=O)c3ccc(C)cc3)cc2)CC1	i	i	i	i	i	i
C[N+]12CCC(CC1)C(OC(=O)C(O)(c1ccccc1)c1ccccc1)C2 (configuration not stated)	i	i	i	i	98	i
CCOc1ccc(S(=O)(=O)NCCC(=O)NC2CCC(C)CC2)cc1 (configuration not stated)	i	i	i	i	i	i
CCN(CC)C(=O)C(=O)N/N=C/c1ccc(Br)cc1	i	i	i	i	i	i
O=C(c1ccc(CS(=O)c2ccc(F)cc2)o1)N1CCN(C2CCCCC2)CC1 (configuration not stated)	i	i	i	i	i	i
COc1cc(C(=O)O/N=C2\CCCc3c2ccc(OC)c3[N+](=O)[O-])cc(OC)c1OC	i	i	i	i	25	i
COc1ccc(NC(=O)C2CCN(C(=O)c3ccccc3)CC2)c(OC)c1	i	i	i	i	61	i
COC(=O)Cn1ccnc1[N+](=O)[O-]	i	i	i	i	i	i
CCC1CCCCN1CCCNC(=O)C1CCN(c2nnc(-n3cccc3)s2)CC1 (configuration not stated)	i	i	i	i	94.7	i
O=C(CSc1ccc(S(=O)(=O)N2CCOCC2)cn1)Nc1ccc(F)c(F)c1	i	i	i	i	38.8	i
COc1ccccc1N(C)S(=O)(=O)c1ccc(C(=O)Nc2ccc(C(N)=O)cc2)cc1	i	i	i	i	i	i
CCc1nc2ccc(C(=O)NCCOc3ccc(OC)cc3)cn2c1N(C)Cc1ccc(OC)cc1	i	i	i	i	30	i
S=c1[nH]nc(CN2CCCC2)n1Cc1ccccc1	i	i	i	i	44	34
COc1cccc(S(=O)(=O)Nc2cccc(C(=O)N3CCOCC3)c2)c1	i	i	i	i	54	i
S=C(NCc1ccco1)Nc1cc(-c2ccccc2)[nH]n1	i	i	i	i	i	i
Cc1cc(-n2c(C)cc(C(=O)COc3ccc(Cl)cc3C(N)=O)c2C)no1	i	i	i	i	i	i
COc1ccc(NC(=S)N(CCCN2CCCCCC2)Cc2cccs2)cc1	i	i	i	i	i	i
O=C(Cc1ccccc1)NC1CCN(C(=O)NCc2ccccc2)CC1	i	i	i	i	i	i
C(#CCN1CCCC1)CC(c1ccccc1)c1ccccc1	i	i	i	i	100	i
CCc1noc(C)c1C(=O)N(C)CC(=O)Nc1ccc(F)c(F)c1F	i	i	i	i	i	i
CC(O)CSc1nc2c(c(=O)n(C)c(=O)n2C)n1CCCc1ccccc1 (configuration not stated)	i	i	i	24	i	i
Cc1ccc2cc(CN(Cc3cccs3)Cc3nnnn3CC3CCCO3)c(=O)[nH]c2c1 (configuration not stated)	i	i	i	i	i	i
